In the library only some 14% were active in any assay of this set; here they are far more common.
4MU fluor: 4-MU region autofluorescence; compound autofluorescence, 340/450 nm, 4-MU equivalents; stronger effect = higher value; max dye-equivalent concentration, M; actives 11% (n = 59,000); AID 589; in the data active = max dye-equivalent concentration above about 10 nM; inconclusive = mostly about 1.1 nM to 9.6 nM
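Compounds in 100 mM Tris, pH 8.0, incubated 15 min at room temperature, then fluorescence read at 340 nm excitation/450 nm emission. Signal converted to 4-MU dye-equivalent concentration using an on-plate six-point 4-MU standard curve.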
A350 autofl: A350 region autofluorescence; Compound autofluorescence, 340/450 nm, Alexa 350 dye-equivalents; stronger effect = higher value; max dye-equivalent concentration, M; actives 11% (n = 59,000); AID 590; in the data active = max dye-equivalent concentration above about 10 nM; inconclusive = mostly about 1.1 nM to 9.6 nM
HADH2 inh: blocks human hydroxyacyl-CoA dehydrogenase type II | Q99714 | recombinant HADH2, NADH fluorescence, beta-hydroxybutyryl-CoA | Potency, µM (doses to about 57.1 µM), inactives show at the highest dose activity change, negative = inhibition, hits mostly inhibitors | actives 3.4% (n = 73,000); also: potency is read from the fitted curve at half-maximal effect; % is scaled to controls: 0 for no effect and ±100 for the full control effect; nearly all actives have a fitted effect of over 60% in size
Target sequence (Q99714 whole entry, looked up, one chain of several): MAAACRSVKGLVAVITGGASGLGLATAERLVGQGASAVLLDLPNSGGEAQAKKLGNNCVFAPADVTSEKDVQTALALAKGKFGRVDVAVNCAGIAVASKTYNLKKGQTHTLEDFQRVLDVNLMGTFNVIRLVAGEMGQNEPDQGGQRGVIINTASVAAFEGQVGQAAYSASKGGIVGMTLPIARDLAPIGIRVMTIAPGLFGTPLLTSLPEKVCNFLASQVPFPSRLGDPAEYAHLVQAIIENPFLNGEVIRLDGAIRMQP
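Activity measured as NADH fluorescence gain (360/450 nm), taken as the change between first and last reads of a 4-min kinetic run. Conditions: pH 9.0 Tris buffer, 20 nM E. coli-expressed His-tagged enzyme, 1 mM NAD+, 90 uM beta-hydroxybutyryl-CoA; 15-min compound preincubation.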
CRE-bla Fsk: modulators of forskolin-stimulated CRE signaling in CHO cells | CHO CRE-bla reporter (cAMP response element driving beta-lactamase), forskolin EC10, beta-lactamase ratio | Potency, µM (doses to about 38.2 µM), for the others: at the top dose activity change, negative = inhibition, most hits filed as activators | actives 2.5% (n = 71,000) | AID 662; active = well fitted activation curve with a large enough effect in the signal ratio, with a control signal flat, not every such curve was filed as active; inconclusive = small, poorly fitted or top-dose-only effect, or effect the other way, or a change in a side signal; the % refers to the signal ratio; also: potency is read from the fitted curve at half-maximal effect; % of control where 0% means no effect
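CHO CRE-bla cells, overnight plating in Opti-MEM with 0.5% dialyzed FBS; cpd titration + EC10 NKH 477, 3 h 37 °C; CCF4 2 h RT; ex 405/em 460 vs 530 ratio → %Activity, AC50.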
HSD17B inh: inhibitors of human HSD17B10 dehydrogenase; Q99714; recombinant HSD17B10, NADH fluorescence kinetic; Potency, µM (doses to about 57.1 µM), without a hit: at the highest dose activity change, negative = inhibition, hits mostly inhibitors; actives 7.6% (n = 75,000); AID 893;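 also: the protocol describes HADH2 (HSD17B10) and not the HSD17B4 of the title; potency is read from the fitted curve at half-maximal effect; % is scaled to controls: 0 for no effect and ±100 for the full control effect; nearly all actives have a fitted effect of over 70% in size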
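Enzyme plus compound, 15 min room temperature; substrate mix added (NAD+ 1 mM, beta-hydroxybutyryl-CoA 90 uM final); plates read kinetically for NADH fluorescence. HADH2 was His-tagged, E. coli-derived, 20 nM.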
AID923: qHTS Assay for Allosteric/Competitive Inhibitors of Caspase-1: Spectroscopic Profiling in AFC Spectral Region. Potency, µM (doses to about 57.5 µM), without a hit: at the top dose fluorescence increase, hits mostly activators. actives 1.1% (n = 75,000). compound fluorescence, AFC spectral region (405/520 nm); also: potency is read from the fitted curve at half-maximal effect; 0% is about no effect
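Titrations up to 57 uM read every 20 sec for 3 min (405/520 nm) with 50 nM caspase 1 and 5 uM Ac-WEHD-AFC, pH 7.5 HEPES buffer. Fluorescence-vs-time intercept gave baseline, scaled against on-plate AFC standard.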
* marks the source's active call; other numbers are inactive results; i = inactive; ? = inconclusive; nt = no result shown; ! = a repeat was not active; [ ] = dose if it differs, or a comment. Unless noted, calls follow the shape of the dose curve; as a rule, active = well fitted curve in the direction sought with a large enough effect; inconclusive = small, poorly fitted or top-dose-only effect, or another doubt; inactive = no such curve, though single readings can be large; an effect the other way counts as inactive or inconclusive.

SMILES	4MU fluor	A350 autofl	HADH2 inh	CRE-bla Fsk	HSD17B inh	AID923
CCCNc1oc(-c2cccc3ccccc23)nc1C#N	7.8e-07M*	8.2e-07M*	25µM*	?	6.3µM*	10µM*
ClCc1ccccc1	nt	nt	-4%	0%	3%	-2%
CNc1ccc2oc(C[C@@H]3O[C@@]4(CC[C@H]3C)O[C@@H]([C@@H](C)C(=O)c3ccc[nH]3)[C@@H](C)C[C@H]4C)nc2c1C(=O)O	5.9e-08M*	5.4e-08M*	?	?	nt	nt
O=c1ccc2[nH]cc(C3=CCNCC3)c2[nH]1	nt	nt	32µM*	?	32µM*	4%
CC1=CC(=O)c2c(O)cccc2C1=O	nt	nt	nt	nt	13µM*	3%
CCOC(=O)c1c(C)c(P(=S)(N2CCOCC2)N2CCOCC2)n(C)c1C	i	i	10µM*	10%	-15%	-1%
O=[N+]([O-])c1cc(Cl)c(Cl)c(Cl)c1	nt	nt	-2%	-19%	1%	0%
COc1cc2c(cc1OC)[C@H](C)NCC2	3.5e-08M*!	3.6e-08M*!	-13%	?	2%[25.6 µM]	1%[25.7 µM]
CC[C@@H](CO)NC(=O)[C@H]1C=C2c3cccc4c3c(cn4C)C[C@H]2N(C)C1	nt	nt	5µM*	-8%	32µM*	nt
CCCN1CCC[C@H](c2cccc(C#N)c2)C1	i	i	6%	-9%	3%	14%
COc1cc2c3cc1Oc1c(OC)c(OC)cc4c1[C@@H](Cc1ccc(O)c(c1)Oc1ccc(cc1)C[C@@H]3N(C)CC2)N(C)CC4	i	i	5%	-11%	32µM*	-1%
COc1ccc(C[C@@H]2C(=O)N[C@H](C)C(=O)N(C)[C@@H]3C(=O)N(C)[C@@H](Cc4ccc(O)c(c4)Oc4ccc(cc4)[C@H]3O)C(=O)N[C@@H](C)C(=O)N[C@H](C)C(=O)N2C)cc1	i	i	9%[11.4 µM]	?	-2%[11.4 µM]	-3%[11.5 µM]
C[C@@H]1NCCc2cc(O)c(O)cc21	i	i	0.25µM*	-5%[17.1 µM]	6.3µM*	-2%[25.7 µM]
CN1CC(CNC(=O)OCc2ccccc2)CC2c3cccc4c3c(cn4C)CC21 (stereo not given)	nt	nt	nt	nt	9%	4%
CCCCn1c(O)c(C=Nc2c(C)n(C)n(-c3ccccc3)c2=O)c(=O)[nH]c1=O	3.1e-07M*	2.9e-07M*	24%	-7%	5%	-3%
C1=C(c2c[nH]c3ccccc23)CCNC1	i	i	-3%	?	?	0%
C=CCc1c(C)[nH]c(=S)c(C#N)c1C	1.5e-08M*	1.9e-08M*	13µM*	?	?	0%
O=C1C[C@H]2OCCC=C3CN4CC[C@@]56c7ccccc7N1[C@@H]5[C@H]2[C@H]3C[C@@H]46	i	i	2%	-9%	nt	nt
O=C(O)CCCc1ccc(N(CCCl)CCCl)cc1	3.2e-08M*!	5.1e-08M*!	-8%	?	4%	2%
Nc1ccccc1O.O.O=C(O)[C@H]1[O][Sb][O][C@H]1C(=O)O	?	?	-10%[11.4 µM]	9%[7.6 µM]	-6%[11.4 µM]	-4%[11.5 µM]
O=C=NC1CCCCC1	nt	nt	-15%	-6%	4%	0%
Cc1ccc(OP(=O)(Oc2ccc(C)cc2)Oc2ccc(C)cc2)cc1	nt	nt	-3%	-10%	-10%	1%
O=C1C(Cl)=C(Cl)C(=O)C(Cl)=C1Cl	nt	nt	0.13µM*	?	1.3µM*	2%
CCCCOC(C)=O	nt	nt	-9%	0%	-5%	-1%
CCNCC1(c2ccc(OC)c(OC)c2)CCCC1	1.3e-08M*	1.3e-08M*	5%	5%	2%	15%
NC1(P(=O)(O)O)CCCCC1	i	i	0%[11.4 µM]	-2%[7.6 µM]	7%[11.4 µM]	0%[11.5 µM]
O=C(O)c1cc(N=Nc2ccc([As](=O)(O)O)cc2)ccc1O	i	i	-6%[11.4 µM]	10%[7.6 µM]	-3%[11.4 µM]	0%[11.5 µM]
COC(=O)[C@H]1C(=O)[C@H](C(=O)OC)[C@@H]2CC[C@H]1N2C	i	?	9%[11.4 µM]	?	10%[11.4 µM]	1%[11.5 µM]
CC[C@H](CO)NC(=O)[C@@H]1C=C2c3cccc4c3c(cn4C)C[C@@H]2N(C)C1	1.6e-07M*	1.6e-07M*	20µM*	2%	25µM*	nt

Screening data as filed in PubChem BioAssay.
